D1 mod – allosteric modulators of human D1 dopamine receptor | P21728 | HEK293 D1, CRE-luciferase, dopamine EC30 potentiation; actives deviate in either direction | B-score at 10 µM | 58,000 tested, 5.9% active;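 active = luminescence count or its row- and column-corrected plate score outside the 99.7% band of the plate's sample wells, on either side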
FXIIa mix inh – inhibitors of human coagulation factor XIIa, pooled mixtures | inhibition, % at 5 µM | purified FXIIa, fluorogenic substrate | P00748 | 62,000 tested, 0.2% active;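 note: 0% = enzyme without compound and 100% = no enzyme blank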
TNAP act mid DEA – activators of human TNAP at intermediate phosphate acceptor; P05186; purified TNAP, CDP-star luminescence, 100 mM DEA, 30 min; stronger effect = higher value; scale: 0 levamisole-inhibited, 1 vehicle-only enzyme; activation factor at 20 µM; 64,000 tested, under 10 active; AID 813;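 active = activation factor of at least 2 at 20 µM, relative to controls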
Target sequence (P05186 whole entry, looked up): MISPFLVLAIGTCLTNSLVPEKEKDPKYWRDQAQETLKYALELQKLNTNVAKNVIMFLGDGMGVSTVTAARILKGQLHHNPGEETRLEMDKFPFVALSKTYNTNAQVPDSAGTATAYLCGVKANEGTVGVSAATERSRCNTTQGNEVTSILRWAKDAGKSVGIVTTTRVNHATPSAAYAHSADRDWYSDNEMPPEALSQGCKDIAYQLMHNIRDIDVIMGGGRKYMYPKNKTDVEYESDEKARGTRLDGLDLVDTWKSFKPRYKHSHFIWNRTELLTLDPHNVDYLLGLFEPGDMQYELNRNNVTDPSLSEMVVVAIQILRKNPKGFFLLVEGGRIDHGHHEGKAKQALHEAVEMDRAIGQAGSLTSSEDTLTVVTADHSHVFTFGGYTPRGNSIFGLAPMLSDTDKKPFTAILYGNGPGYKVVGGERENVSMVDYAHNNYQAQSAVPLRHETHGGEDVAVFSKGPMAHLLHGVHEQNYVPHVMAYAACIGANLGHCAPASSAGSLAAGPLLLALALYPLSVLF
Calb biofilm kill – kills Candida albicans biofilms; C. albicans biofilm + clotrimazole, Alamar Blue; inhibition, % at 6 µM; 85,000 tested, 0.14% active; AID 834;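 active = inhibition above 20%; inactive = inhibition below 20%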;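 note: preformed 24 hr biofilms exposed to compound for 48 hr; 0% = biofilm without compound and 100% = blank killed by clotrimazole plus chlorhexidine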
FXIa inh mix – blocks human factor XIa in pooled compound mixtures; P03951; purified FXIa, fluorogenic substrate; inhibition, % at 5 µM; 62,000 tested, 0.19% active;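 note: each value is inhibition by a whole ten-compound pool holding the compound; 0% = enzyme with no mixture and 100% = wells lacking enzyme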
HePTP inhibitor – inhibitors of human HePTP phosphatase; inhibition, % at 20 µM; P35236; recombinant HePTP phosphatase activity, OD absorbance; AID 521; 110,000 tested, 0.64% active; in the data active = inhibition above about 50%;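 note: plate controls were vehicle for no effect and reference inhibitor for full effect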
D1 PAM confirm – D1 receptor (human) allosteric modulation, confirmed; AID 642; luminescence at 10 µM; 2,200 tested, 88% active; shares compounds with D1 mod; HEK293 D1 CRE-luciferase, dopamine EC30 potentiation; stronger effect = higher value;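 active = luminescence in either of two replicates above the same-plate mean plus 3 SD of the low-dose dopamine control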
D1 ag no DA – activates D1 CRE-luciferase signal without dopamine present | shares compounds with D1 mod | HEK293 D1 CRE-luciferase, luminescence, no dopamine; stronger effect = higher value | luminescence at 10 µM | 1,900 tested, 0.8% active | AID 646; in the data active = luminescence above about 3900
Isoprot counter – counter-screen for D1 modulators: isoproterenol response in HEK293 cells | shares compounds with D1 mod | 2,200 tested, 63% active | luminescence at 10 µM | HEK293 D1 CRE-luciferase, isoproterenol EC30 counter-screen; stronger effect = higher value;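 active = luminescence in either replicate above plate mean of wells with a partly effective reference agonist dose plus 3 SD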;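 note: isoproterenol raises cAMP through native beta-adrenoceptor Gs so signal bypasses D1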
Starred values were filed as active, the others as inactive; . = no result given. The sample as a whole holds a higher share of hits than the screen did. Cut-off read from the data, not from the text of the source, unless noted: active = inhibition above about 20% (passing the limit was not always enough); inactive = the rest.

SMILES	D1 mod	FXIIa mix inh	TNAP act mid DEA	Calb biofilm kill	FXIa inh mix	HePTP inhibitor	D1 PAM confirm	D1 ag no DA	Isoprot counter
COc1cccc(C2C(C(C)=O)=C(O)C(=O)N2CCN2CCNCC2)c1 (stereo unspecified)	.	.	.	.	.	-0.6	.	.	.
O=c1[nH]c(SCCOc2ccccc2)nc2ccccc12	5.28*	3.5	0.9	5.2	9.2	5.3	7564*	.	3064*
COc1ccc(S(=O)(=O)N2CCN(Cc3ccccc3)CC2)cc1	-0.0574	1.5	1	-4.9	-2.8	-2.6	.	.	.
CC(C)Cc1nc(N2CCN(C(=O)C(C)C)CC2)c(C#N)c2c1CCC2	4.51*	.	0.9	0.3	.	3.8	7400*	1544	3032
CCc1ccc(C(=O)O/N=C(\N)c2ccccn2)cc1	.	.	.	.	.	2.5	.	.	.
O=[N+]([O-])c1ccc(-c2cc(-c3ccc(I)cc3)n[nH]2)cc1	.	.	.	.	.	-6.0	.	.	.
COc1cccc(CNc2ccc(S(=O)(=O)Nc3nccs3)cc2)c1O	12.2*	2.0	0.9	6.7	-2.7	2.7	14616*	1520	3656*
Cc1nc(N2CCC(C(N)=O)CC2)c2nnn(Cc3ccccc3)c2n1	3.21*	.	1	1.9	.	4.1	6740*	1504	2880
CN(C)c1ccc(NC(=O)COc2ccc3ccccc3c2)cc1	.	.	.	.	.	-12.2	.	.	.
Cc1ccc(C)c(OCCCCN2CCCCC2)c1C	.	.	.	.	.	-5.3	.	.	.
CC(C)Cn1c(=O)c(C(=O)Nc2ccncc2)c(O)c2ccccc21	3.39	2.5	1	0.6	10.7	5.6	.	.	.
COCCCNc1c2c3c(cccc3[nH]c1=O)C(=O)c1ccccc1-2	2.97*	10.4	0.9	11.0	1.6	-5.3	8772*	1436	2896
Cc1cc2nc3s/c(=C/c4ccccc4F)c(=O)n3c2cc1C	.	.	.	.	.	-2.2	.	.	.
CC(=O)Oc1c2occc2cc2ccc(=O)oc12	.	-4.8	1	6.3	-5.6	0.7	.	.	.
Cc1ccc(Cn2nnc3c(=O)[nH]c(C4CCN(S(=O)(=O)c5ccc(F)cc5)CC4)nc32)cc1	0.00212	5.2	1	2.4	-3.2	-6.2	.	.	.
Cc1ccc(N(CC(=O)Nc2ccc3ccccc3c2)S(C)(=O)=O)cc1Cl	.	.	.	.	.	4.8	.	.	.
CC(=NCc1ccco1)c1c(C)[nH]n(-c2nc3ccccc3s2)c1=O	0.901	10.9	1	-3.9	-2.0	3.1	.	.	.
CCC(=O)n1nc(-c2cccnc2)nc1NCc1ccc(OC)cc1	10.9*	-16.4	0.8	3.3	11.4	8.2	7416*	1672	3444
CCOc1ccc(N2C(=O)NC(=O)/C(=C\c3ccc(I)o3)C2=O)cc1	.	.	.	.	.	24.6	.	.	.
O=C(CCSc1nnc2scc(-c3ccccc3)n12)NCc1ccc2c(c1)OCO2	7.33*	-13.4	1	-0.7	-3.0	-0.6	11856*	1504	5108*
CC(=O)N1CCN(c2nc(CC(C)C)c3c(c2C#N)CCC3)CC1	17.6*	.	0.9	10.2	.	4.5	22940*	1688	5844*
CCOc1ccc(N2C(=O)S/C(=C\c3ccco3)C2=O)cc1	.	.	.	.	.	5.9	.	.	.
C=C(C)COc1ccc(-c2[nH]ncc2Oc2cccc(OC)c2)c(O)c1	-0.425	5.0	0.9	5.1	5.3	3.4	.	.	.
COc1cccc(Oc2cnc(N)nc2-c2ccc(OC)cc2O)c1	14.8*	3.0	0.7	4.9	4.5	6.2	22464*	1596	5216*
COc1c2occc2cc2ccc(=O)oc12	12.6*	8.5	1	8.5	1.1	-5.6	26928*	1736	4372*
SMILES	D1 mod	FXIIa mix inh	TNAP act mid DEA	Calb biofilm kill	FXIa inh mix	HePTP inhibitor	D1 PAM confirm	D1 ag no DA	Isoprot counter
CCCCc1nc(N2CCOCC2)c(C#N)c2c1CCCC2	.	.	0.9	2.6	.	2.9	.	.	.
CC(Sc1nc(N2CCOCC2)c2c(c1C#N)CC(C)(C)OC2)C(=O)Nc1ccccc1 (stereo unspecified)	5.22*	2.6	1	5.7	-2.2	3.4	9724*	1700	5172*
CC(C)Cn1c(=O)c(C(=O)Nc2cnccn2)c(O)c2ccccc21	3.37*	-5.2	1	1.9	8.6	4.5	9760*	1672	3024
CCOc1ccc(C2=Nn3c(nnc3-c3ccc(OC)cc3)SC2)cc1	7.77*	34.6	0.9	6.8	-0.3	0.4	11104*	1552	4836*
Nc1ncnc2c1ncn2[C@H]1C[C@H](O)[C@@H](COP(=O)(O)O)O1	.	.	.	8.6	.	.	.	.	.
CCCC(=O)Nc1c2c(nn1-c1ccc(OC)cc1)CS(=O)C2 (stereo unspecified)	3.2*	2.1	0.9	4.4	4.3	11.2	5968	1700	2448
COc1cc(N/C(=N/S(=O)(=O)c2ccccc2)c2ccccc2)ncn1	6.45*	-15.6	0.9	6.2	16.6	-1.9	14612*	1720	2724
CC(C)c1ccccc1NC(=O)COc1ccc2ccccc2c1	.	.	.	.	.	2.7	.	.	.
O=C1OC(c2ccccc2F)=N/C1=C\c1ccc2c(c1)OCO2	.	.	.	.	.	3.4	.	.	.
O=C(/C=C/c1ccc2c(c1)OCO2)Nc1c(F)c(F)c(F)c(F)c1F	.	.	.	.	.	9.6	.	.	.
CC(C)CCNC(=O)c1cc(-c2ccccc2)nc2ccccc12	.	.	.	.	.	1.6	.	.	.
O=C(NCc1ccc2c(c1)OCO2)c1cccc2c1C(=O)N(C1CCCCC1)C2	5.99*	-0.7	0.9	8.9	3.0	1.2	10552*	1592	4384*
CCOc1cc(C)c(S(=O)(=O)Nc2ccc(Cl)cn2)cc1C	0.261	-7.6	1	5.7	5.5	-3.2	.	.	.
COc1ccc(-c2noc(CSc3nnc(-c4ccncc4)n3-c3ccc(F)cc3)n2)cc1OC	4.59*	-7.3	0.9	10.2	4.2	9.5	10824*	1596	2264
COc1ccc(-c2noc(CSc3nc(-c4ccccc4)cc(=O)[nH]3)n2)cc1OC	7.55*	-1.3	1	-1.7	5.7	-12.6	7928*	.	2680*
CCOC(=O)c1c(NC(=O)c2ccc(S(=O)(=O)N3CCCCCC3)cc2)sc(C)c1C	.	.	.	.	.	7.6	.	.	.
COCCCNc1nc2ccccc2nc1NS(=O)(=O)c1cccs1	2.78*	4.0	1.1	12.0	6.6	9.5	10820*	1644	3056
CCOC(=O)c1c(C)oc2c1c(C=NCc1ccccn1)c(O)c1ccccc12	4.17*	0.8	0.8	6.4	-1.1	14.9	12568*	1616	3016
Cn1c(N2CCCC2)nc2c1c(=O)n(Cc1ccc(Cl)cc1)c(=O)n2C	8.97*	5.7	0.9	8.5	10.5	2.8	17964*	1940	5520*
COc1cc(/C=C2/C(=O)NC(=O)N(C)C2=O)ccc1OCC(=O)O	.	.	.	.	.	-3.2	.	.	.
CCCCCCNc1cc2n(c(=O)n1)CCc1cc(OC)c(OC)cc1-2	3.15*	0.3	0.9	3.9	3.7	-0.2	13732*	1896	8864*
CCC(c1nnnn1CCOC)N(Cc1ccc(C)cc1)Cc1cc2cc(OC)ccc2[nH]c1=O (stereo unspecified)	5.79*	-2.4	0.8	3.3	-2.6	7.3	14016*	1612	5100*
CCc1ccc(C2C(C#N)=C(N)SC(N)=C2C#N)s1	7.29*	1.7	0.9	4.2	2.3	0.2	8708*	1568	3044*

Bioassay records: PubChem BioAssay, several laboratories
